# Test results published in PubChem BioAssay (Tox21).
# Results filed as inconclusive are left out. Some structures have more than one record in an assay (separate samples or runs), and their calls can disagree. The source made the active and inactive calls. Calls follow the shape of the dose curve; as a rule, active = well fitted activation curve with a large enough effect in the repeat runs; inconclusive = weak or mixed curves, or effect the other way; inactive = no such curve, though single readings can be large or run the other way.
# Test: qHTS assay to identify small molecule agonists of the retinoic acid receptor (RAR) signaling pathway (AID 1159553)
# Details: C3RL4 RARE luciferase reporter, agonist, 6 h; series mostly up to 73.3 µM; activation: at the top concentration
# Description: National Center for Advancing Translational Sciences [NCATS] NIH Chemical Genomics Center [NCGC] U.S. Environmental Protection Agency [EPA] National Institutes of Environmental Health Sciences [NIEHS] National Toxicology Program [NTP] Assay overview: All-trans Retinoic acid (atRA) is the potent natural metabolite of retinol and plays an important role in normal embryonic development and maintenance of cellular phenotype in adult animals. atRA is the activating ligand for the retinoic acid receptors (RARs) which form heterodimers with retinoid X receptors (RXRs) on the retinoic acid response element (RARE). Through activation of the RAR/RXRs nuclear receptors, atRA regulates the transcription of a large number of protein-coding genes and regulatory RNAs. Intracellular levels of atRA are controlled by the retinol signaling pathway (RSP) that regulates the biosynthesis and catabolism of atRA to maintain physiological levels. Chemicals that interfere with the RSP can cause abnormal intracellular levels of atRA and therefore are potential developmental toxicants. To assess compounds for the potential adverse effect on embryonic development through interfering with retinol signaling, a cell-based RARE luciferase reporter gene assay was used. C3RL4 cell line (OARSA/CFSAN/FDA, Laurel, MD) was used to screen Tox21 10K compound library for identifying activators of the RSP.
# Assay Protocol Summary: C3RL4 cells were seeded at 1,000/well in 5 uL of assay medium into white solid 1,536-well tissue culture plates (Greiner Bio-One North America Inc. Monroe, NC) using a Multidrop Combi (Thermo Scientific, Waltham, MA) dispenser. After incubation at 37 C and 5% CO2 for an overnight, 23 nL of compounds dissolved in DMSO, positive control or DMSO only were transferred by a Pintool station (Kalypsys, San Diego, CA). After 6 hr incubation at 37 C and 5% CO2, 5 uL of Amplite Luciferase reagent (AAT Bioquest Inc. Sunnyvale, CA) was added to each assay plate using a Flying Reagent Dispenser (FRD) (Aurora Discovery, San Diego, CA). Luminescence was quantified on a ViewLux plate reader (PerkinElmer, Waltham, MA) after 30 min incubation at room temperature.
# % is scaled to controls: 0 for no effect and ±100 for the full control effect; potency is read from the fitted curve at half-maximal effect.
SMILES,activation,Potency
CCOC(=O)CCC(C)=O,2.75% (inactive),
C/C=C(\C)C#N,0.142% (inactive),
COc1ccccc1OCC(O)CN1CCN(CC(=O)Nc2c(C)cccc2C)CC1 (stereo not given),-0.786% (inactive),
CC[N+](C)(C)c1cccc(O)c1,-2.88% (inactive),
CCO[Si](CCC1CCC2OC2C1)(OCC)OCC (stereo not given),1.54% (inactive),
N=C(N)c1ccccc1,-0.473% (inactive),
CCn1ccnc1CC1COc2ccccc2O1 (stereo not given),4.66% (inactive),
O=c1cc(CO)occ1O,-5.44% (inactive),
CCc1cccc2c(CCO)c[nH]c12,1.54% (inactive),
COc1ccc2c(c1)c(CC(=O)OCC(=O)O)c(C)n2C(=O)c1ccc(Cl)cc1,-0.401% (inactive),
Cc1[nH]c(=O)c(C#N)cc1-c1ccc2nccn2c1,1.06% (inactive),
NC(=O)COCCN1CCN(C(c2ccccc2)c2ccc(Cl)cc2)CC1 (stereo not given),-4.12% (inactive),
Cc1cc(O)cc2c1O[C@](C)(CCC[C@H](C)CCC[C@H](C)CCCC(C)C)CC2,1.12% (inactive),
CCCCC(CC)COC(=O)c1ccccc1O (stereo not given),0.398% (inactive),
Cc1cccc(C)c1NC(=O)C(C)N (stereo not given),0.204% (inactive),
CCOC(C)(C)C,-2.57% [at 94.8 µM] (inactive),
N=C(N)c1ccc(OCCCOc2ccc(C(=N)N)cc2)cc1,2.61% (inactive),
C=C1CC[C@H]2C[C@@H]1C2(C)C,0.939% (inactive),
C1CN(CCOCCN2CCOCC2)CCO1,0.31% (inactive),
CCc1nccnc1CC,9.31% [at 34.3 µM] (inactive),

SMILES,activation,Potency
CCOC(=O)c1cccc(N)c1,4.09% (inactive),
CCCN(CCC)CCc1cccc2c1CC(=O)N2,0.0418% (inactive),
CCC(C)C1CCCCC1=O (stereo not given),-0.0127% (inactive),
CC(=O)OCC(=O)[C@@]1(O)CCC2C3CCC4=CC(=O)CC[C@]4(C)C3[C@@H](O)C[C@@]21C (stereo not given in full),-7.52% (inactive),
C=C(C)C(=O)OCCCCCCCC(C)C,0.0518% [at 94.8 µM] (inactive),
CC(C)NCC(O)c1ccc(NS(C)(=O)=O)cc1 (stereo not given),0.453% [at 94.8 µM] (inactive),
CCN1CCC[C@H]1CNC(=O)c1c(O)c(Cl)cc(Cl)c1OC,-1.87% (inactive),
C[C@H](NC(CCc1ccccc1)C(=O)O)C(=O)N1CCC[C@H]1C(=O)O (stereo not given in full),-1.65% (inactive),
c1ccc([C@H]2CN3CCSC3=N2)cc1,-2.21% (inactive),
C[C@](N)(Cc1ccc(O)cc1)C(=O)O,-0.945% [at 8.36 µM] (inactive),
O=C1CC2CC1C1CCCC21 (stereo not given),0.232% (inactive),
N=c1nc(N2CCCCC2)cc(N)n1O,0.466% (inactive),
Nc1nc2c(ncn2COC(CO)CO)c(=O)[nH]1,0.559% (inactive),
CCOC(=O)CC(C)=O,-1.11% [at 94.8 µM] (inactive),
CN(C)CCCSc1ccccc1NC(=O)/C=C/c1ccccc1,3.83% (inactive),
FC1(F)C(F)(F)C(F)(F)C2(F)C(F)(F)C(F)(F)C(F)(F)C(F)(F)C2(F)C1(F)F (stereo not given),-0.478% (inactive),
COC(=O)C1=C(C)NC(C)=C(C(=O)OC)C1c1ccccc1[N+](=O)[O-],,24.4 µM (active) and inactive
COc1c(N2C[C@@H]3CCCN[C@@H]3C2)c(F)cc2c(=O)c(C(=O)O)cn(C3CC3)c12,-6.34% (inactive),
NCCc1cnc[nH]1,0.0625% (inactive),
C=CCS(=O)(=O)O,2.26% (inactive),
